Hits are enriched below; roughly 2.5% of the tested compounds scored in any of these assays.
MEKK3 PB1 HTS = raises or lowers MEK5 binding to the human MEKK3 PB1 domain. Q99759. bead-based flow cytometry, Alexa488-MEK5 binding to MEKK3; actives lie on both sides; 0 = blocked by unlabeled MEK5, 100 = vehicle. binding response (% of control), % at 10 µM. 290,000 tested, 1.4% active. AID 1529;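 active means binding response more than 3 SD above or below the average of its plate-row segment, actives on both sides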;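 further: Alexa488 bead fluorescence after subtracting the streptavidin-only scavenger bead signal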
MEKK2wt PB1 HTS = raises or lowers MEK5 binding to wildtype human MEKK2 PB1 domain; Q9Y2U5; 290,000 tested, 1.1% active; bead flow cytometry, Alexa488-MEK5 binding to MEKK2 WT; actives lie on both sides; binding response (% of control), % at 10 µM; in the data active means binding response below about 67% or above about 130%
MEKK2 mut-MEK5 = signal of MEK5 binding to mutant human MEKK2 PB1 domain | 290,000 tested, 0.35% active | bead flow cytometry, Alexa488-MEK5 binding to MEKK2 mutant | percent response, % at 10 µM | AID 1530; in the data active means percent response above about 24%, passing the limit was not always enough
GRK2 inh = inhibitors of human GRK2 displacing RNA aptamer. 330,000 tested, 0.59% active. bead flow cytometry, FAM-aptamer displacement from GRK2. P25098. inhibition of aptamer binding, % at 10 µM;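 active means inhibition of aptamer binding above 40%, roughly 3 SD of noise, on plates passing a quality check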;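 further: median bead fluorescence of bound FAM aptamer so fluorescent compounds give negative values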
Target sequence (P25098 whole entry, looked up): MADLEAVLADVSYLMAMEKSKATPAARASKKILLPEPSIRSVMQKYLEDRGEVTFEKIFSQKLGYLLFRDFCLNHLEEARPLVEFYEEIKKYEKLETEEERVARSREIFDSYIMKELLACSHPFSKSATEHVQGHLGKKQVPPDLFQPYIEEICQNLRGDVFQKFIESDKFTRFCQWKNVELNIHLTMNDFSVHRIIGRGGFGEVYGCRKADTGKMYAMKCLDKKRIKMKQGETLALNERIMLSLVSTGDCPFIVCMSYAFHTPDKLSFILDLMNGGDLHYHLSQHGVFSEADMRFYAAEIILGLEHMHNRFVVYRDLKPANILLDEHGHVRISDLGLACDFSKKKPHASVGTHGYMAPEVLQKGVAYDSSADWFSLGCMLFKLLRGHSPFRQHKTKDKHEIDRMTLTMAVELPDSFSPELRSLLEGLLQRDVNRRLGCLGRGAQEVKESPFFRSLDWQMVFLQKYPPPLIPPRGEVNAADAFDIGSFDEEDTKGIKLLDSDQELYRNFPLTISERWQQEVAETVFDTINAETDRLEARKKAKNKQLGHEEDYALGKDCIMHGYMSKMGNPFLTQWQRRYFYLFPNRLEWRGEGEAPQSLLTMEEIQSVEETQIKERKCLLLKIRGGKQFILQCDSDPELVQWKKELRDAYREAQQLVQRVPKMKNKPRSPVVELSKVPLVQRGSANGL
GRK2 CP1 = human GRK2 inhibition confirmation, cherry pick 1. shares compounds with GRK2 inh. bead-bound GRK2, FAM-aptamer displacement, flow cytometry. aptamer displacement, % at 10 µM. 2,000 tested, 4% active. AID 504451;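 active means aptamer displacement above 40%, near three times the noise of non-fluorescent compounds, on plates passing quality checks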;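 further: negative values mostly reflect intrinsic compound fluorescence rather than true enhancement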
Aptamer quench = quenches fluorescent RNA aptamer, GRK2 hit artifact; shares compounds with GRK2 inh; 110 tested, under 10 active; AID 504521; fluorescence change (kMESF span), kMESF (test concentration not listed); Fluorescent RNA aptamer beads, quenching, flow cytometry; hits give high values;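 active means compounds whose bead fluorescence drops by more than 37 kMESF across the dose range, marking them as dye quenchers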
Aptamer quench SP = counter-screen for GRK2 aptamer inhibitors: fluorescent aptamer quenchers. shares compounds with GRK2 inh. Carboxyfluorescein RNA aptamer on beads, flow cytometry quenching; hits give low values. fluorescence response (% of DMSO), % at 10 µM. 2,000 tested, under 10 active;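 active means compounds that quench the bead-bound fluorescent RNA probe, cutting fluorescence to under half of the solvent control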;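 further: counterscreen run without GRK2 so only probe quenching by compound is measured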
GRK2 confirm 2 = confirmation of human GRK2 inhibitors binding RNA aptamer site. shares compounds with GRK2 inh. bead-bound GRK2, FAM-aptamer displacement, flow cytometry. inhibition of aptamer binding, % at 10 µM. 360 tested, under 10 active. AID 504782;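 active means inhibition of aptamer binding above 40%, about triple the noise seen with nonglowing compounds, on plates passing quality control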;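 further: negative values mostly come from compounds that fluoresce themselves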
Aptamer quench 2 = counter-screen for GRK2 aptamer inhibitors: fluorescent aptamer quenchers; 25 tested, under 10 active; shares compounds with GRK2 inh; Streptavidin beads, FAM-RNA aptamer fluorescence quenching, flow cytometry; change in fluorescence (kMESF span), kMESF (concentration not given with the values); AID 504819;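 active means compounds quenching the bead-bound labeled aptamer, with fluorescence dropping by more than 37 kMESF over the dose range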
FAM quench SP = quenches fluorescent RNA aptamer, GRK2 hit artifact; shares compounds with GRK2 inh; carboxyfluorescein RNA aptamer beads, flow cytometry quenching; hits give low values; fluorescence response vs DMSO, % at 10 µM; 360 tested, under 10 active; AID 588494;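 active means response vs DMSO under 50%, meaning signal dropped by over half, treated as fluorescence quencher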;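 further: labelled aptamer on streptavidin beads without GRK2 as a quench counter-screen; 100% = bead fluorescence of DMSO wells and lower means quenching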
FAM quench DR = aptamer fluorescence quenching in GRK2 powder counter-screen | fluorescence ratio to DMSO, % at 11.1 µM | 35 tested, under 10 active | Bead-bound FAM RNA aptamer fluorescence quenching, flow cytometry; hits give low values | shares compounds with GRK2 inh | AID 588496;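 active means compounds that dim the fluorescent label, raw bead signal shifting by over 33 units between lowest and highest dose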
* hit, by the source's call; . = not tested or not shown.

SMILES	MEKK3 PB1 HTS	MEKK2wt PB1 HTS	MEKK2 mut-MEK5	GRK2 inh	GRK2 CP1	Aptamer quench SP	others
Cc1ccc(NC(=O)C2CCN(S(=O)(=O)c3ccc4c(c3)CC(C)N4C(=O)C3CCC3)CC2)nc1 (stereo not drawn)	100.0	101.0	6.0	0.0	.	.
CC(=O)c1ccc(N(C(=O)c2ccco2)C(C(=O)NC2CCCC2)c2cccs2)cc1 (stereo not drawn)	101.0	97.0	-4.0	2.0	.	.
CN(C)C(=O)CN(c1ccc2c(c1)OCO2)S(C)(=O)=O	102.0	85.0	2.0	47.0*	4.4	103.0
CN(C)c1nc(Oc2ccc(/C=N/O)cc2)nc(N(C)C)n1	103.0	102.0	8.0	3.0	.	.
CCOc1ccc(-n2cc(C(=O)N3CCC(C)CC3)c3cc(OC)c(OC)cc3c2=O)cc1	106.0	104.0	5.0	0.0	.	.
CC1CCN(C(=O)c2ccc(S(=O)(=O)NCc3ccco3)cc2)CC1	101.0	99.0	-3.0	2.0	.	.
CCSCCOC(=O)C1=C(C)NC(=O)NC1c1ccccc1 (stereo not drawn)	102.0	106.0	2.0	0.0	.	.
COc1ccc(S(=O)(=O)N2CCN(C(=O)c3cc4c(s3)CCC4)CC2)cc1	.	.	.	82.0*	25.4	109.3
Fc1cccc(Nc2ncnc3sc4c(c23)CCC4)c1	100.0	96.0	-1.0	94.0*	.	.	GRK2 confirm 2=-13.3;FAM quench SP=101.0
COc1cc(C)c(NC(=O)COc2cccc3c2OC(C)(C)C3)cc1OC	.	.	.	41.0*	.	.	GRK2 confirm 2=20.7;FAM quench SP=99.0
CCOC(=O)C1CCCN(C(=O)COc2ccccc2F)C1 (stereo not drawn)	112.0	103.0	-1.0	0.0	.	.
CC(=O)N/C(=N/c1nc(C)cc(C)n1)Nc1cccc(C)c1C	99.0	100.0	4.0	17.0	0.2	98.2
O=S(=O)(c1ccc(F)cc1)N1CCCNCC1	103.0	107.0	4.0	0.0	-12.5	104.0
COc1ccc(NC(=O)N(C)C[C@H]2Oc3ccc(NC(=O)CCC(F)(F)F)cc3C(=O)N([C@H](C)CO)C[C@@H]2C)cc1	.	.	.	73.0*	.	.	GRK2 confirm 2=8.1;FAM quench SP=101.0
COc1ccc(Cl)cc1-c1nc(SCC(=O)NC(C)C(C)C)n[nH]1 (stereo not drawn)	99.0	99.0	-3.0	4.0	.	.
COc1cccc(CC2(CO)CCCN(Cc3cn[nH]c3-c3cc(C)ccc3C)C2)c1 (stereo not drawn)	97.0	102.0	-6.0	0.0	2.8	97.4
Cc1ccc(S(=O)(=O)N2CCN(C(=O)c3cc4c(s3)CCCC4)CC2)c(C)c1	.	.	.	49.0*	-0.4	99.0
C=C[C@H]1[C@H](OC2OC(CO)C(O)C(O)C2O)OC=C(C(=O)OC)[C@H]1C[C@H]1CC(=O)C[C@H](CC(=O)CCc2ccc(O)cc2)O1 (stereo partly drawn)	106.0	111.0	5.0	97.0*	3.1	96.7
O=C(Nc1cccc(S(=O)(=O)NC2=NCCC2)c1)C1CC(=O)N(c2ccc3c(c2)OCCO3)C1 (stereo not drawn)	106.0	99.0	-5.0	1.0	2.2	97.4
O=C(CCS(=O)(=O)c1ccc(Br)cc1)NCc1ccc(F)cc1	100.0	103.0	-6.0	87.0*	.	.	GRK2 confirm 2=53.6*;Aptamer quench 2=0.5;FAM quench SP=102.0
CCN(Cc1ccccc1)c1c(C(=O)O)cnc2c1cnn2C	97.0	98.0	-4.0	3.0	.	.
Cc1ccc(CC(=O)N2CCN(c3cccc(C(F)(F)F)c3)CC2)cc1	99.0	98.0	2.0	0.0	.	.
CC(=O)N1CCC(C(=O)NCCOc2cccc(C)c2)CC1	103.0	98.0	-4.0	65.0*	-2.2	99.0
O=C(COC(=O)CNC(=O)c1ccccc1)Nc1nnc(-c2ccccc2)o1	.	.	.	0.0	-1.1	96.3
CN(C(=O)c1cc2n(n1)C(C(F)(F)F)CC(c1ccco1)N2)c1ccc(OC(F)(F)F)cc1 (stereo not drawn)	100.0	98.0	1.0	0.0	.	.
SMILES	MEKK3 PB1 HTS	MEKK2wt PB1 HTS	MEKK2 mut-MEK5	GRK2 inh	GRK2 CP1	Aptamer quench SP	others
O=C(COC(=O)Cc1cccc(C(F)(F)F)c1)NCc1ccco1	.	.	.	57.0*	32.2	99.2
COc1cccc(OC)c1C(=O)n1nc(C)cc1C	108.0	103.0	3.0	15.0	-1.6	101.8
O=C(Nc1cccc(Br)c1)C1CCCC1	.	.	.	0.0	.	.
COc1ccc(CCNC(=O)CCS(=O)(=O)c2ccc(Br)cc2)cc1OC	104.0	99.0	-2.0	20.0	13.2	94.8	Aptamer quench=7.4;FAM quench DR=100.0
COC(=O)[C@H](CCSC)NC(=O)Nc1ccc(C(C)=O)cc1	97.0	101.0	12.0	0.0	.	.
Cc1c(NC(=O)C(C)OC(=O)c2cccc(S(=O)(=O)N3CCOCC3)c2)c(=O)n(-c2ccccc2)n1C (stereo not drawn)	103.0	96.0	1.0	76.0*	2.2	98.8
O=C(NCc1ccc(Cl)cc1)N1CCOCC1	107.0	114.0	14.0	2.0	.	.
CCc1ccccc1NC(=O)CCS(=O)(=O)c1ccc(OC)cc1	99.0	103.0	1.0	53.0*	27.3	98.8	Aptamer quench=2.8;Aptamer quench 2=0.3
O=C(COC(=O)c1ccccc1Br)NC1CCCC1	97.0	99.0	-1.0	2.0	.	.
COc1nc(Nc2ccc(C(C)=O)cc2)nc(OC)n1	98.0	98.0	-5.0	1.0	.	.
Cn1cc([N+](=O)[O-])c(C(=O)NCc2ccco2)n1	111.0	102.0	-2.0	1.0	.	.
COc1cc(C)ccc1OCCOCCOc1ccccc1[N+](=O)[O-]	102.0	104.0	3.0	0.0	.	.
CCC(=O)c1ccc(OCC(O)CN2CCc3ccccc3C2)cc1 (stereo not drawn)	107.0	108.0	2.0	54.0*	-0.6	103.3
Cc1cccc(NC(=O)CCS(=O)(=O)c2cccc3nsnc23)c1C	104.0	103.0	1.0	3.0	.	.	GRK2 confirm 2=13.3;FAM quench SP=101.0
CN1/C(=C\C=C2/SC(=S)NC2=O)C(C)(C)c2ccccc21	99.0	83.0	-7.0	0.0	.	.

Screening data from PubChem BioAssay.
